From ChEMBL document CHEMBL3988442, “University of Dundee, Small-Polar-MMV Screening Library” (2021)
About 13,000 (27%) of roughly 48,000 compounds showed an effect of 50% or more. Some of the results follow.

The compounds below were run on Wolbachia pipientis (assay: Anti-Wolbachia Cell-Based Screen). Conditions: 5 µM.
Assay type: functional
Parameters: scale not given: in the data most compounds retested in dose-response had high values

| SMILES | Percent Effect [%] |
| --- | --- |
| O=c1cc(N2CCCCC2)cnn1Cc1noc(C2CCCO2)n1 (stereo not drawn) | -0.8561 |
| CN1CCCC[C@@H]2[C@H]1[C@@H](c1ccccc1)CCN2C(=O)c1cnccn1 | 3.186 |
| CS(=O)(=O)c1nccn1Cc1ccc(C(N)=O)cc1 | -9.833 |
| CNC(=O)[C@@H]1C[C@@H]2CCN(Cc3ccoc3)C[C@H]2O1 | 103.1 |
| NC(=O)C1CCN(CCCNC(=O)Nc2nccs2)CC1 | 104.9 |
| CC(C)n1c2ccccc2c2c1cc(C(=O)NCCO)n2C(=O)N(C)C | 98.19 |
| O=C(c1cccc(-n2cccn2)c1)N1CCOC(CCO)C1 (stereo not drawn) | -0.5625 |
| CC1(C)OCC2(CO1)CN(S(=O)(=O)c1ccc(Br)s1)C2 | -6.121 |
| CC(C)(O)CN1CCN(C(=O)COCC(F)(F)F)CC1 | 2.26 |
| O=C(c1cnco1)N1CCC(Cc2ccc3ncccc3c2)CC1 | 111 |
| CCc1nc(CCNc2ncccc2S(N)(=O)=O)sc1C | -14.32 |
| CN(C)C(=O)C1CCN(Cn2nc(-c3ccc(F)cc3)oc2=O)CC1 | 103.8 |
| Cc1noc(C)c1CCCNC(=O)Nc1cccc([S+](C)[O-])c1 (stereo not drawn) | -8.91 |
| COc1cccc(C(C(=O)O)N(C)Cc2ccc(C)o2)c1 (stereo not drawn) | 105.1 |
| Cc1cc(N2CCC(Cc3cnccn3)C2)ncn1 (stereo not drawn) | 100.8 |
| O=C(CO)N1CCc2onc(Cn3cccn3)c2C1 | 6.984 |
| Cc1occc1C(=O)N1CCO[C@H]2[C@H](OCc3ccccn3)CC[C@@H]21.O=C(O)C(F)(F)F | -3.941 |
| CC(c1cccc(F)c1)N1CCN(Cc2nccn2C)CC1 (stereo not drawn) | 119.5 |
| Cc1cccc(C(=O)NCc2ccc(OCCN(C)C)cc2)c1C | -6.28 |
| NC(=O)c1cccc(CNC(=O)NCCOc2ccc(F)c(F)c2)c1 | 0.2822 |
| O=C(CCNC(=O)c1ccoc1)NCc1ccccc1F | 0.6342 |

| SMILES | Percent Effect [%] |
| --- | --- |
| Cn1ccc(CN2CCC(OCCc3ccccc3)CC2)cc1=O | 4.919 |
| Cc1cc(CN2CCN(C(=O)NC(C)Cn3ccnc3)CC2)no1 (stereo not drawn) | -2.401 |
| O=C1NCC(C(=O)N(Cc2cccc(Br)c2)C2CC2)N1 (stereo not drawn) | 3.322 |
| CCc1noc(CC)c1CNC(=O)Nc1ccc2[nH]nnc2c1 | 5.627 |
| O=C(O)C(F)(F)F.O=C([C@H]1COC[C@H]2CN(C3CCCCC3)C[C@H]21)N1CCOCC1 | -10.34 |
| NC(=O)CS(=O)(=O)Cc1ccc(OCc2ccc(F)cc2)cc1 | -22.33 |
| COc1ccc(-c2n[nH]cc2CN(C)CCCN2CCOCC2)c(F)c1 | 4.429 |
| OC(COc1ccc2c(c1)OCO2)CN1CC(n2cccn2)C1 (stereo not drawn) | -5.514 |
| COc1ncc(NS(=O)(=O)c2ccc(F)cc2F)cn1 | 7.047 |
| COc1c(CNC(C)C(=O)NC2CCCC2)c(C(C)C)nn1C (stereo not drawn) | -36.61 |
| CCOc1ccc(N2CCC(C(O)c3ccccc3)CC2)nn1 (stereo not drawn) | -5.535 |
| Cc1nn(C)c2ncnc(N3CCCC(OCc4ccccn4)C3)c12 (stereo not drawn) | -6.916 |
| COc1cccc(COC(C)C(=O)NC2CCN(CC(N)=O)CC2)c1 (stereo not drawn) | -5.378 |
| CC(C)C(=O)NCC(=O)NCC1CCN(c2cnn(C)c(=O)c2)CC1 | -2.577 |
| O=C(CNC(Cn1cccn1)c1ccccc1)Nc1cnccn1 (stereo not drawn) | 104.7 |
| Cc1nc(CN2CCN(CC(=O)Nc3c(C)cccc3C)CC2)no1 | 0.7695 |
| Cc1ccc(CCNc2ncnc3sc4c(c23)CCNC4)o1 | 6.04 |
| COC(=O)CNc1ccc(-c2nc(Cc3ccc(OC)cc3)no2)cn1 | -28.16 |
| CN(C)CCN(C)S(=O)(=O)CC1CCOCC1 | 3.137 |
| Cc1noc(C)c1C(=O)N(Cc1ccsc1)CC1CCCO1 (stereo not drawn) | -86.84 |
| CN(Cc1ccco1)C1CCC12CCN(C(=O)C1CCOCC1)CC2.O=C(O)C(F)(F)F (stereo not drawn) | -16.55 |

| SMILES | Percent Effect [%] |
| --- | --- |
| CN(C)C(=O)Cn1c2c(ccc1=O)CC(NCc1cccnc1)CC2 (stereo not drawn) | -16.54 |
| Cc1ccc(C)c2c(C)c(C(=O)NCC[S+](C)[O-])[nH]c12 (stereo not drawn) | 91.32 |
| COc1ccc2cc(CN(C)CCN3CCCCC3=O)c(=O)[nH]c2c1 | 1.998 |
| COCCNc1nc(-c2ccc(S(=O)(=O)N3CCCCC3)cc2)cs1 | 16.68 |
| CN1CC(NC(=O)CCOc2cccc(Cl)c2)CC1=O (stereo not drawn) | -1.154 |
| O=C(NC1CC1)N1CCn2c(Cn3cccn3)cnc2C1.O=C(O)C(F)(F)F | 5.205 |
| N[C@H]1CC[C@@H](Nc2nccc(CCC(F)(F)F)n2)CC1 | 2.361 |
| COc1ccc2c3c1CN(C(C)=O)CC3=CC(C)(C)CO2 | 80.53 |
| CCC(CC)c1cc(CNC(=O)N2CCCN(C(C)=O)CC2)on1 | -7.46 |
| COCc1cnc2n1CCN(C(=O)c1oc3ccccc3c1C)C2C (stereo not drawn) | -7.418 |
| N#Cc1cc(F)c(NCCc2ccc(S(N)(=O)=O)cc2)c(F)c1 | 2.812 |
| CC(C)c1ncc2c(n1)CN(CC(=O)Nc1ccncc1)CC2 | 121.8 |
| Cc1cnc(CN2CCCC2c2noc(C)n2)cn1 (stereo not drawn) | -5.918 |
| Cc1nc(CN2CCN(c3ccc4nncn4n3)C(C)C2)oc1C (stereo not drawn) | 98.31 |
| Cc1ccc(OC2(C(=O)O)CCN(C(=O)c3ccccc3F)CC2)cn1 | -3.687 |
| CCSc1nc(N)c(NC(=O)c2ccc(C)cc2)c(=O)[nH]1 | -2.31 |
| O=C(N1CCCC1)N1CCC[C@]2(C[C@@H](OCc3ccncc3)CO2)C1.O=C(O)C(F)(F)F | -0.7527 |
| CCN(CC(=O)NCCc1nc(C)no1)Cc1ccc(Cl)cc1 | -3.181 |
| Cc1nc2c(c(N3CCC(CCn4cccn4)CC3)n1)CCNCC2 | 1.957 |
| COCCNC(=O)CN1CC=C(n2c(C)nc(=O)c3ccccc32)CC1 | 80.87 |
| CNc1cc(N2CCCC2CNCc2ccccn2)ncn1 (stereo not drawn) | -5.969 |
